Reference: PubChem BioAssay (NCATS)
For part of these data: Entries with a potency or affinity are not part of this list. Activity calls are given as the source filed them. How the calls were made is not given here.

Tests used:
[1] = Ebola virus entry assay, green fluorescence channel
[2] = Ebola virus entry assay, green channel fluorescence
[3] = Ebola virus entry assay, reporter ratio channel; AC50: Channel type: primary unless noted; outcome: Channel type: primary unless noted

Measured: efficacy
Wherever efficacy is given: 0% is about no effect.

NC(N)=NCCN1CCCCCCC1
inactive: [1] -19.4% | [2] | [3]

C[C@@H](CN1CC(=O)NC(=O)C1)N1CC(=O)NC(=O)C1
inactive: [1] 17.9% | [2] | [3]

COC(=O)/C=C(/C)N
inactive: [1] 22.1% | [2] | [3]

Cc1c(C(C)C)c(=O)n(-c2ccccc2)n1C
inactive: [1] 14.2% | [2] | [3]

CC(=O)Nc1ccc(/C=N/NC(N)=S)cc1
inactive: [1] 33.2% | [2] | [3]

Oc1ccccc1-c1nnco1
inactive: [1] 7.99% | [2] | [3]

COc1cnc(NS(=O)(=O)c2ccc(N)cc2)nc1
inactive: [1] -24.4% | [2] | [3]

COc1cc(C(=O)N2CCOCC2)cc(OC)c1OC
inactive: [1] -19.5% | [2] | [3]

COc1ccccc1OCC(O)CO (stereo not drawn)
inactive: [1] 12% | [2] | [3]

C[C@@H](O)[C@H]1C(=O)N2C(C(=O)O)=C(SCCN=CN)C[C@H]12
inactive: [1] 21.9% | [2] | [3]

CC(=O)Nc1c(I)c(NC(C)=O)c(I)c(C(=O)O)c1I
inactive: [1] -8.35% | [2] | [3]

Cc1cc(O)cc(C)c1Cl
inactive: [1] -20.2% | [2] | [3]

Nc1ccc(C(=O)Nc2ccccc2N)cc1
inactive: [1] -27% | [2] | [3]

CCCc1ccc(OCC(=O)N2CCN(C(=O)COc3ccc(CCC)cc3OC)CC2)c(OC)c1
inactive: [1] 12.4% | [2] | [3]

COc1ccc(/C(C)=C/C(=O)O)c(OC)c1
inactive: [1] -13.7% | [2] | [3]

Cn1c(=O)c2[nH]c(Br)nc2n(C)c1=O
inactive: [1] -24.3% | [2] | [3]

Cc1scc2c1N(C(=O)CN1CCN(C)CC1)c1ccccc1NC2=O
inactive: [1] 20.4% | [2] | [3]

CN1N=C(C(N)=O)CCC1=O
inactive: [1] -14% | [2] | [3]

COc1cc(/C=C/C(N)=O)cc(OC)c1OC
inactive: [1] -22.5% | [2] | [3]

COc1ccc2c(c1)CCCC2=O
inactive: [1] 8.41% | [2] | [3]

CCCCC(CC)CNC(=O)CC(C)OC(=O)CCC(=O)O (stereo not drawn)
inactive: [1] 12.2% | [2] | [3]

COC(=O)CCCCC(CCSS/C(CCO)=C(\C)N(C=O)Cc1cnc(C)nc1N)SC(C)=O (stereo not drawn)
inactive: [1] -13.6% | [2] | [3]

CC(=O)C1CCOC1=O (stereo not drawn)
inactive: [1] 6.81% | [2] | [3]

CCCc1nn(C)c2c(=O)[nH]c(-c3cc(S(=O)(=O)N4CCN(C)CC4)ccc3OCC)nc12
inactive: [1] 14.7% | [2] | [3]

O=C(N/N=C/c1ccc([N+](=O)[O-])o1)c1cc([N+](=O)[O-])cc([N+](=O)[O-])c1O
inactive: [1] -16.9% | [2] | [3]

NC(=O)NC1NC(=O)NC1=O (stereo not drawn)
inactive: [1] -19.2% | [2] | [3]

CO/N=C(/C(=O)N[C@@H]1C(=O)N2C(C(=O)OCOC(=O)C(C)(C)C)=C(C)CS[C@H]12)c1csc(N)n1
inactive: [1] -17.1% | [2] | [3]

Cc1ccccc1N1CCN(CCc2nnc3n2CCCC3)CC1
inactive: [1] -13.1% | [2] | [3]

COP(=O)(OC)OC(c1ccc(Cl)cc1)P(=O)(OC)OC (stereo not drawn)
inactive: [1] -15.4% | [2] | [3]

COc1ccc2[nH]cc(CCNC(C)=O)c2c1
inactive: [1] -12.3% | [2] | [3]

Cc1c(Nc2ncccc2C(=O)O)cccc1C(F)(F)F
inactive: [1] -17.3% | [2] | [3]

CC(=O)OCC(=O)[C@@]1(O)CC[C@H]2[C@@H]3CCC4=CC(=O)C=C[C@]4(C)[C@@]3(F)[C@@H](O)C[C@@]21C
inactive: [1] 26.4% | [2] | [3]

O=c1cc[nH]c(=S)[nH]1
inactive: [1] 12.4% | [2] | [3]

C[C@@H]1O[C@@H](OC[C@H]2O[C@@H](Oc3c(-c4ccc(O)c(O)c4)oc4cc(O)cc(O)c4c3=O)[C@H](O)[C@@H](O)[C@@H]2O)[C@H](O)[C@H](O)[C@H]1O
inactive: [1] 21.1% | [2] | [3]

CCCCCCCCCCCCCCCCCCO
inactive: [1] -11.3% | [2] | [3]

CC(C)Cc1ccc(C(C)C(=O)O)cc1 (stereo not drawn)
inactive: [1] 17.8% | [2] | [3]
